# High-throughput results as filed in PubChem.
# HPGD block – blocks human HPGD enzyme activity | P15428 | purified HPGD, NADH fluorescence kinetic, PGE2 substrate | Potency, µM, without a hit: top-dose activity change, negative = inhibition, hits mostly inhibitors | 4.3% of 150,000 active | AID 894; active = well fitted inhibition curve with a large enough effect, not every such curve was filed as active; inconclusive = small, poorly fitted or top-dose-only effect, or another doubt; inactive = no such curve, though single readings can be large or run the other way; also: potency is read from the fitted curve at half-maximal effect; % is scaled to controls: 0 for no effect and ±100 for the full control effect
#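 20 nM HPGD preincubated 15 min at room temperature with compound in 50 mM Tris-HCl pH 8, 0.01% Tween 20. Started with 1 mM NAD+ and 30 uM prostaglandin E2; NADH fluorescence (360/450 nm) read 5 times over 30-s intervals, last minus first.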
# PNC inhibitor – perinucleolar compartment assembly inhibition | AID 2417 | activity change (PNC), negative = inhibition, % at 10 µM | 3.1% of 140,000 active | PC3M PTB-GFP, PNC prevalence imaging, 16 h; active compounds read low;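 active = readout at or below -70, meaning at least 70% loss of cells showing the perinucleolar compartment, a nuclear body marking cancer cells; inconclusive = readout between -30 and a set limit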;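 also: plate controls were DMSO wells for no effect and camptothecin positive control wells for full effect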
#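 Compounds are pinned in duplicate onto adhered PC3M cells stably expressing GFP-tagged PTB and incubated 16 h at 37 C. Cells are then fixed, nuclei stained with Hoechst, and PNC-positive cells counted.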
# 12-hLO inh – inhibitors of human 12-lipoxygenase (ALOX12). P18054. purified 12-hLO, xylenol orange hydroperoxide absorbance. Potency, µM (doses to about 57.1 µM), inactives show top-dose activity change, negative = inhibition, actives largely listed as inhibitors. 0.12% of 150,000 active. AID 1452; also: potency is read from the fitted curve at half-maximal effect; % is scaled to controls: 0 for no effect and ±100 for the full control effect; nearly all actives have a fitted effect of over 55% in size
#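 Purified human 12hLO (150 nM final) was preincubated with compounds for 15 min at room temperature in 25 mM Hepes pH 7.0, 0.01% Triton X-100, then reacted with 40 uM arachidonic acid for 30 min. Hydroperoxide was detected with ferrous iron/xylenol orange.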
# IMPase inh – membrane-permeable compound that blocks inositol monophosphatase | 120,000 tested, under 10 active | inhibition (IP1 accumulation), % at 46.1 µM | CHO-M1 cells, IP1 accumulation, HTRF TR-FRET ratio; active = well fitted curve in the direction sought with a large enough effect in the signal ratio, not every such curve was filed as active; inconclusive = small, poorly fitted or top-dose-only effect, or a change in a side signal; inactive = no such curve, though single readings can be large or run the other way; the % refers to the signal ratio;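 also: cells stimulated with carbachol in lithium chloride buffer; plate controls were DMSO basal wells for no effect and reference inhibitor wells for full effect; higher means more IMPase inhibition seen as more IP1 and lower FRET ratio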
#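 CHO-M1 cells (CHO stably expressing M1 receptor), compound up to 46 uM final, stimulated with carbachol (50 uM as added) in buffer with 50mM LiCl, pH 7.4, 30 min at 37C. Cytosolic IP1 read by TR-FRET; AC50 from Hill fits.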
# ALOX15B inhib – blocks human 15-lipoxygenase 2 activity; Potency, µM (top dose mostly 57.1 µM), for inactives: at the top dose activity change, negative = inhibition, most hits filed as inhibitors; 0.56% of 110,000 active; purified 15hLO-2, xylenol orange hydroperoxide absorbance; also: potency is read from the fitted curve at half-maximal effect; % is scaled to controls: 0 for no effect and ±100 for the full control effect; nearly all actives have a fitted effect of over 60% in size
# Target sequence (O15296 whole entry, looked up): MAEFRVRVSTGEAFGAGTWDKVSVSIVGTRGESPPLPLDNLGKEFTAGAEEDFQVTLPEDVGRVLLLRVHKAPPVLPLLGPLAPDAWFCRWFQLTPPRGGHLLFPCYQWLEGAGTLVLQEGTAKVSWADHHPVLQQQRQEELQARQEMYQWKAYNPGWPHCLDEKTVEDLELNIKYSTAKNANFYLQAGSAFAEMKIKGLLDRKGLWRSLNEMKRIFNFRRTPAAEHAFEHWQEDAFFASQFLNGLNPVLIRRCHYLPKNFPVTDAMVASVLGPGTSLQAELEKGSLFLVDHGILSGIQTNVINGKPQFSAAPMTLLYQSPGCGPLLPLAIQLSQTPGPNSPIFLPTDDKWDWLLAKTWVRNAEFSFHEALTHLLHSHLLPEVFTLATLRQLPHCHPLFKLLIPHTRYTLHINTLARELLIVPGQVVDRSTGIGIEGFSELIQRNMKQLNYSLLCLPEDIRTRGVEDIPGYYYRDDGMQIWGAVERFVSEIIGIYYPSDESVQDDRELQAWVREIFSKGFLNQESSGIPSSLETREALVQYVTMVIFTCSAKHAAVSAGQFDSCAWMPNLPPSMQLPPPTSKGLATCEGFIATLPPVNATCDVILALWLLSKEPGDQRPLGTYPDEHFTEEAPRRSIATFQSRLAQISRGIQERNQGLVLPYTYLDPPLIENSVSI
#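 Read-out: hydroperoxide product oxidises ferrous iron, measured as xylenol orange complex via the 573-to-405 nm absorbance ratio after 30 min. Reaction: 50 nM enzyme, 15 min compound preincubation, 45 uM arachidonic acid, 90 min RT, Hepes pH 7.5 with Triton X-100.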
# IMPase Li inh – membrane-permeable IMPase blocker, potentiated with lithium; CHO-M1 cells, IP1 TR-FRET (IP-One), carbachol + lithium; Potency, µM (series often up to 59.4 µM), without a hit: at the highest dose activity, negative = IMPase inhibition, hits mostly inhibitors; 0.35% of 210,000 active;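 also: IP1 builds up when IMPase is blocked and the TR-FRET signal falls; potency is read from the fitted curve at half-maximal effect; plate controls were basal vehicle for no effect and high inhibitor control for full effect; nearly all actives have a fitted effect of over 50% in size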
#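 IP1 accumulation measured by competitive TR-FRET in lysed CHO-M1 cells after 30 min compound exposure at 37C, with a small lithium addition to potentiate weak responses. Hill-equation AC50 from ratio and donor-channel data.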
# HPGD inh cf – human HPGD enzyme inhibition, confirmation; shares compounds with HPGD block; recombinant HPGD, NADH fluorescence, PGE2 substrate; Potency, µM (doses to about 57.1 µM), for inactives: at the top dose activity change, negative = inhibition, hits mostly inhibitors; 90% of 90 active; calls by dose curve
# An asterisk follows results filed as active; ? = inconclusive; . = not tested or not shown; [ ] = remark or other dose. An excerpt weighted towards active compounds, which were near 5.4% of everything screened. Unless noted, calls follow the shape of the dose curve; as a rule, active = well fitted curve in the direction sought with a large enough effect; inconclusive = small, poorly fitted or top-dose-only effect, or another doubt; inactive = no such curve, though single readings can be large; an effect the other way counts as inactive or inconclusive.
SMILES,HPGD block,PNC inhibitor,12-hLO inh,IMPase inh,ALOX15B inhib,IMPase Li inh,HPGD inh cf
O=C(O)c1cccc([As]=[As]c2cccc(C(=O)O)c2)c1 (stereo unspecified),-3%,.,-4%[11.4 µM],.,-1%[11.4 µM],-1%,.
O=C(O)Cc1ccccc1,-1%,.,1%[0.00818 µM],.,-7%[0.0915 µM],6%,.
Cc1c([C@@H](C)[C@H]2NC[C@H](C)C[C@@H]2O)ccc2c1C[C@@H]1[C@H]2CC=C2C[C@@H](O)CC[C@@]21C,.,.,1%[11.4 µM],.,-4%[11.4 µM],.,.
O=P1(Nc2ccc(F)cc2)COc2ccccc2OC1,1.1µM*,16,-8%,10,0%,-16%[38.3 µM],1µM*
Cc1cc(N2CCCC2)ccc1C=C(C#N)C#N,.,.,.,.,.,-16%,.
CN[C@@H](C)[C@H](O)c1ccccc1,0.79µM*,.,.,.,.,-7%,1.4µM*
Cc1ccc(-n2sc3ccccc3c2=O)cc1,0.63µM*,?,7.9µM*,-5,.,2%,0.56µM*
